{"source": "PubChem BioAssay (NCATS)", "note": "Results filed as inconclusive are left out. Where a call stands in place of a potency, no number is given. The source made the active and inactive calls. The call rests on the fitted dose curve; in most records, active means well fitted cell-killing curve with a large enough effect; inconclusive means small, poorly fitted or top-dose-only effect; inactive means flat fitted curve, though single readings scatter. Potency means the concentration at half of the fitted maximal effect.", "data": [{"test": "Cell Viability - LYMP2-022 (AID 987); further: nearly all actives have a fitted effect of over 55% in size", "details": "LYMP2-022 lymphoblastoid cell viability; series mostly up to 92.2 µM", "summary_of_the_method": "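In this qHTS cytotoxicity screen, compound titrations were incubated 24 hr at 37 C with human lymphoblastoid cells in complete medium. Luciferase-based ATP luminescence provided the viability signal.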", "values": [{"smiles": "Cc1ccc2c(c1N)C(=O)c1ccccc1C2=O", "Potency": "inactive"}, {"smiles": "COc1ccccc1N", "Potency": "inactive"}, {"smiles": "CC(C)(C)OOC(=O)c1ccccc1", "Potency": "inactive"}, {"smiles": "c1ccc(N=NNc2ccccc2)cc1", "Potency": "inactive"}, {"smiles": "COC(C)(C)C", "Potency": "inactive"}, {"smiles": "CN(C)c1ccc(N)cc1", "Potency": "50.1 µM (active)"}, {"smiles": "O=[N+]([O-])/C=C/c1ccccc1", "Potency": "39.8 µM (active)"}]}, {"test": "Cell Viability - LYMP2-024 (AID 988); further: nearly all actives have a fitted effect of over 60% in size", "details": "LYMP2-024 lymphoblastoid cell viability; series mostly up to 92.2 µM", "summary_of_the_method": "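Cells at 2500 per well received compound for 24 hr after a 5 hr settling period. Viability was scored by CellTiter-Glo luminescence, with AC50 from Hill fits.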", "values": [{"smiles": "O=C(O)C(Br)Br", "Potency": "inactive"}, {"smiles": "Cc1ccc(OP(=O)(Oc2ccc(C)cc2)Oc2ccc(C)cc2)cc1", "Potency": "inactive"}, {"smiles": "Oc1c(Cl)c(Cl)cc(Cl)c1Cl", "Potency": "inactive"}, {"smiles": "Nc1ccc(Cc2ccc(N)c(Cl)c2)cc1Cl", "Potency": "inactive"}, {"smiles": "CN(C)c1ccc(N(C)C)cc1", "Potency": "50.1 µM (active)"}, {"smiles": "Brc1ccc(Oc2ccc(Br)cc2Br)c(Br)c1", "Potency": "inactive"}, {"smiles": "O=[N+]([O-])c1c(Cl)c(Cl)c(Cl)c(Cl)c1Cl", "Potency": "inactive"}, {"smiles": "ClCC(Cl)Cl", "Potency": "inactive"}, {"smiles": "CC(C)Br", "Potency": "inactive"}, {"smiles": "O=[N+]([O-])c1ccc(O)c([N+](=O)[O-])c1", "Potency": "inactive"}, {"smiles": "CC(C)[N+](=O)[O-]", "Potency": "inactive"}, {"smiles": "Cc1cc(-c2cc(C)c(N)c(C)c2)cc(C)c1N", "Potency": "inactive"}, {"smiles": "Nc1cc(Cl)ccc1O", "Potency": "inactive"}, {"smiles": "CCN(N=O)C(N)=O", "Potency": "inactive"}, {"smiles": "N#CC(Cl)(Cl)Cl", "Potency": "inactive"}, {"smiles": "O=[N+]([O-])c1ccccc1CCl", "Potency": "inactive"}, {"smiles": "Cc1cc(C)cc(OP(=O)(Oc2cc(C)cc(C)c2)Oc2cc(C)cc(C)c2)c1", "Potency": "inactive"}, {"smiles": "O=C(O)C(Cl)Br", "note": "(stereo unspecified)", "Potency": "inactive"}, {"smiles": "COP(=S)(OC)SCn1nnc2ccccc2c1=O", "Potency": "inactive"}, {"smiles": "Nc1ccc([N+](=O)[O-])cc1N", "Potency": "inactive"}, {"smiles": "O=C(O)c1cccc(Cl)c1", "Potency": "inactive"}, {"smiles": "Cc1cc(N=Nc2ccccc2C)ccc1N", "Potency": "inactive"}, {"smiles": "O=[N+]([O-])c1cc(Cl)c(Cl)c(Cl)c1", "Potency": "inactive"}, {"smiles": "CC(C)(COCC1CO1)COCC1CO1", "note": "(stereo unspecified)", "Potency": "inactive"}, {"smiles": "Cc1ccc2c(c1N)C(=O)c1ccccc1C2=O", "Potency": "inactive"}, {"smiles": "COc1ccccc1N", "Potency": "inactive"}, {"smiles": "CC(C)(C)OOC(=O)c1ccccc1", "Potency": "inactive"}, {"smiles": "c1ccc(N=NNc2ccccc2)cc1", "Potency": "inactive"}, {"smiles": "COC(C)(C)C", "Potency": "inactive"}, {"smiles": "CN(C)c1ccc(N)cc1", "Potency": "50.1 µM (active)"}, {"smiles": "O=[N+]([O-])/C=C/c1ccccc1", "Potency": "39.8 µM (active)"}]}, {"test": "Cell Viability - LYMP2-026 (AID 989);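 further: cells exposed to compound for 24 h at 37 °C; nearly all actives have a fitted effect of over 50% in size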", "details": "LYMP2-026 lymphoblastoid cell viability, qHTS; series mostly up to 92.2 µM", "summary_of_the_method": "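Acute toxicity screen in complete culture medium, with 24 hr compound exposure at 37 C. Viability read as cellular ATP via luciferase reaction, with tetraoctylammonium bromide (6.4pM to 92 uM) as positive control.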", "values": [{"smiles": "O=C(O)C(Br)Br", "Potency": "inactive"}, {"smiles": "Cc1ccc(OP(=O)(Oc2ccc(C)cc2)Oc2ccc(C)cc2)cc1", "Potency": "inactive"}, {"smiles": "Oc1c(Cl)c(Cl)cc(Cl)c1Cl", "Potency": "inactive"}, {"smiles": "Nc1ccc(Cc2ccc(N)c(Cl)c2)cc1Cl", "Potency": "inactive"}, {"smiles": "CN(C)c1ccc(N(C)C)cc1", "Potency": "inactive"}, {"smiles": "Brc1ccc(Oc2ccc(Br)cc2Br)c(Br)c1", "Potency": "inactive"}, {"smiles": "O=[N+]([O-])c1c(Cl)c(Cl)c(Cl)c(Cl)c1Cl", "Potency": "inactive"}, {"smiles": "CN1CSC(=S)N(C)C1", "Potency": "39.8 µM (active)"}, {"smiles": "ClCC(Cl)Cl", "Potency": "inactive"}, {"smiles": "C=CC(=O)OCCO", "Potency": "inactive"}, {"smiles": "CC(C)Br", "Potency": "inactive"}, {"smiles": "O=[N+]([O-])c1ccc(O)c([N+](=O)[O-])c1", "Potency": "inactive"}, {"smiles": "CC(C)[N+](=O)[O-]", "Potency": "inactive"}, {"smiles": "CCCC[N+](=O)[O-]", "Potency": "inactive"}, {"smiles": "Cc1cc(-c2cc(C)c(N)c(C)c2)cc(C)c1N", "Potency": "inactive"}, {"smiles": "Nc1cc(Cl)ccc1O", "Potency": "inactive"}, {"smiles": "CCN(N=O)C(N)=O", "Potency": "inactive"}, {"smiles": "N#CC(Cl)(Cl)Cl", "Potency": "inactive"}, {"smiles": "CCCCC(CC)COC(=O)c1ccc(C(=O)OCC(CC)CCCC)c(C(=O)OCC(CC)CCCC)c1", "note": "(stereo unspecified)", "Potency": "inactive"}, {"smiles": "O=C(O)C(Br)CBr", "note": "(stereo unspecified)", "Potency": "inactive"}, {"smiles": "Nc1c(Br)cc([N+](=O)[O-])cc1[N+](=O)[O-]", "Potency": "inactive"}, {"smiles": "O=[N+]([O-])c1ccccc1CCl", "Potency": "inactive"}, {"smiles": "Cc1cc(C)cc(OP(=O)(Oc2cc(C)cc(C)c2)Oc2cc(C)cc(C)c2)c1", "Potency": "inactive"}, {"smiles": "N#CC(Br)Br", "Potency": "inactive"}, {"smiles": "O=C(O)C(Cl)Br", "note": "(stereo unspecified)", "Potency": "inactive"}, {"smiles": "COP(=S)(OC)SCn1nnc2ccccc2c1=O", "Potency": "inactive"}, {"smiles": "Nc1ccc([N+](=O)[O-])cc1N", "Potency": "inactive"}, {"smiles": "O=C(O)c1cccc(Cl)c1", "Potency": "inactive"}, {"smiles": "Cc1cc(N=Nc2ccccc2C)ccc1N", "Potency": "inactive"}, {"smiles": "OCCCCO", "Potency": "inactive"}, {"smiles": "O=[N+]([O-])c1cc(Cl)c(Cl)c(Cl)c1", "Potency": "inactive"}, {"smiles": "CC(C)(COCC1CO1)COCC1CO1", "note": "(stereo unspecified)", "Potency": "inactive"}, {"smiles": "Cc1ccc2c(c1N)C(=O)c1ccccc1C2=O", "Potency": "inactive"}, {"smiles": "COc1ccccc1N", "Potency": "inactive"}, {"smiles": "CC(C)(C)OOC(=O)c1ccccc1", "Potency": "inactive"}, {"smiles": "c1ccc(N=NNc2ccccc2)cc1", "Potency": "inactive"}, {"smiles": "COC(C)(C)C", "Potency": "inactive"}, {"smiles": "C(CCOCC1CO1)COCC1CO1", "note": "(stereo unspecified)", "Potency": "inactive"}]}]}
